Source: PubChem
A selection: hits, their analogues and other compounds. The true share with any hit is near 2%.
FUS yeast rescue: rescues growth of FUS-expressing yeast; S. cerevisiae FUS-expressing, growth rescue, OD600, 24 h; Potency, µM (highest dose often 76.6 µM), usual class: activators; 390,000 tested, 0.24% active; AID 1347120;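 also: plate controls were DMSO vehicle for no effect and reference control for full effect; nearly all actives have a fitted effect of over 55% in size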
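Toxicity suppression screen in FUS-yeast. Cells induced with 2% galactose, starting OD 0.005, treated 24hr at 30C with compounds at multiple final concentrations; growth by OD600.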
MBNL1 CUG block: inhibitors of human MBNL1 binding to CUG repeat RNA; Q9NR56; Potency, µM (top dose mostly 57.5 µM), for inactives: top-dose activity change, negative = inhibition, hits mostly inhibitors; 280,000 tested, 0.036% active; TR-FRET MBNL1-His/biotin-(CUG)12 binding, 665/545 ratio; active = well fitted inhibition curve with a large enough effect in the signal ratio, with a control signal flat, not every such curve was filed as active; inconclusive = small, poorly fitted or top-dose-only effect, or effect the other way, or a change in a side signal; inactive = no such curve, though single readings can be large or run the other way; the % refers to the signal ratio; also: % is scaled to controls: 0 for no effect and ±100 for the full control effect
Target sequence (Q9NR56 whole entry, looked up): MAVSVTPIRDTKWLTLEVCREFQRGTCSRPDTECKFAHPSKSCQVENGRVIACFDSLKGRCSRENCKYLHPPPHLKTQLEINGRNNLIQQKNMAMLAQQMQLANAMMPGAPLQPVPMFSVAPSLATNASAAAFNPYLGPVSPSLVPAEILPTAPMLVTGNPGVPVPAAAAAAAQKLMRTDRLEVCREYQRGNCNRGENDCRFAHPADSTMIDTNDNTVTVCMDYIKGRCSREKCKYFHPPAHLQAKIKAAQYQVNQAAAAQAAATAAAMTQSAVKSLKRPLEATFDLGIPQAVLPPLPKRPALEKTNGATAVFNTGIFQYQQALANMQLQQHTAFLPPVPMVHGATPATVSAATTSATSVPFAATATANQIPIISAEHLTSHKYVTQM
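TR-FRET between His-tagged MBNL1 and biotin-(CUG)12 RNA, detected with Tb anti-His antibody (0.055 ng/ul) and streptavidin-XL665 (5 nM), 60 min at room temperature. Compounds titrated 92 nM to 58 uM; 665/545 nm ratio normalized to buffer and complex controls.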
TDP-43 yeast inh: TDP-43 toxicity inhibition in yeast; AID 652104; Potency, µM (series often up to 46.1 µM), without a hit: at the highest dose growth rescue (activation), usual class: activators; TDP-43 expressing yeast growth rescue, BacTiter-Glo, 24 h; 410,000 tested, 1.8% active; also: % of control where 0% means no effect; nearly all actives have a fitted effect of over 50% in size
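Cell-based yeast growth screen: TDP-43 expression induced in galactose, inoculum OD600=0.02 after raffinose pregrowth to mid-log. Read-out BacTiter-Glo luminescence at 24 hr, 30 deg C; inhibition of toxicity seen as signal increase.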
aSyn yeast inh: rescues yeast growth from alpha-synuclein toxicity | Potency, µM (highest dose often 46.1 µM), inactives show at the top dose growth rescue (activation), actives largely listed as activators | AID 652106 | 370,000 tested, 0.14% active | Yeast expressing alpha-synuclein, growth rescue, BacTiter-Glo, 24 h; also: % of control where 0% means no effect; nearly all actives have a fitted effect of over 65% in size
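Galactose-induced alpha-syn yeast (OD600=0.02, raffinose-pregrown) + pinned cpd, 24 hr, 30 deg C; growth by BacTiter-Glo luminescence. Growth restoration scores as activation.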
Abeta yeast res: restores growth of yeast expressing A-beta42 peptide; yeast expressing A-beta42, growth rescue, OD600, 48 h; response scale: 0% DMSO, 100% iron-clioquinol control; AID 1347071; Potency, µM (top dose mostly 46.1 µM), most hits filed as activators; 410,000 tested, 0.063% active; also: nearly all actives have a fitted effect of over 55% in size
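Growth rescue measured by 600 nm absorbance after 48 h yeast culture at 30 C with compound. Values normalized between DMSO and an equimolar ferric chloride plus clioquinol control.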
Glioma ERSR ind: inducers of ER stress response in human glioma cells. U87-MG GRP78 promoter luciferase reporter, 16 h. Potency, µM, for the others: top-dose activation, hits mostly activators. 420,000 tested, 0.02% active. AID 602332; also: series mostly up to about 76 µM; % of control where 0% means no effect; nearly all actives have a fitted effect of over 35% in size
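Stably transfected U87-MG glioma cells carrying a GRP78-based luciferase sensor; 16 h compound incubation. Luminescence end-point read 10 min after Bright-Glo addition at room temperature.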
* hit, by the source's call; i = inactive; ? = inconclusive; / = no result shown; [ ] = another dose, or the depositor's remark. Unless noted, calls follow the shape of the dose curve; as a rule, active = well fitted curve in the direction sought with a large enough effect; inconclusive = small, poorly fitted or top-dose-only effect, or another doubt; inactive = no such curve, though single readings can be large; an effect the other way counts as inactive or inconclusive. Potency is read from the fitted curve at half-maximal effect.

SMILES | FUS yeast rescue | MBNL1 CUG block | TDP-43 yeast inh | aSyn yeast inh | Abeta yeast res | Glioma ERSR ind
O=C(COC(=O)/C=C/c1ccc(Cl)c(Cl)c1)NC1CC1 | / | / | 10µM* | 24% | i | -4%
CSc1ccc(CCNC(=O)c2nn(C)c3c2CS(=O)(=O)c2ccccc2-3)cc1 | i | 15% | 25µM* | 8% | i | -4%
CCc1ccc(S(=O)(=O)NCCc2csc3nc(-c4ccccc4)nn23)s1 | i | / | 22µM* | / | i | -4%
Cc1ccc(Nc2nc(N/N=C/c3c[nH]c4ccccc34)nc(N3CCOCC3)n2)cc1 | ? | -2% | ? | 19% | ? | -2%
Cc1ccc(NC(=O)COC(=O)C2CCN(c3ccc(C(F)(F)F)cn3)CC2)cc1 | i | / | 25µM* | 2% | ? | -3%
Cc1ccc(-c2csc3ncnc(Sc4nnnn4-c4ccccc4)c23)cc1 | / | / | / | ? | / | -11%
Cc1cccc(CNC(=O)c2cnn(-c3nccc(-c4ccccc4F)n3)c2C)n1 | / | / | / | / | / | -2%
N#Cc1cc(-c2ccccc2)nnc1Sc1ccc(Cl)cc1 | i | 11% | ? | 1% | i | 0%
Cc1ccc(-n2nnnc2-c2cccc(C)c2)cc1 | i | -2% | 20µM* | 0% | i | -2%
COc1ccc2nc(Cl)cc(Cl)c2c1 | i | -3% | 8% | -7% | i | -3%
CC(C)c1cccc(C2=CC(=O)C[C@H](c3ccc(F)cc3)C2)c1 | i | / | 13% | -10% | i | -5%
Clc1ccc(-c2cc3nc(NCc4cccc(Cl)c4)ccn3n2)cc1 | i | / | 35µM* | -42% | i | 1%
Cc1ccc(C)c(N2CCN(C(=O)CCC(=O)N3CCOc4ccc(Cl)cc43)CC2)c1 | 25µM* | -2% | ? | ? | ? | -5%
Cc1ccc(NC(=S)NNC(=O)C2CC2c2ccc(C)cc2)cc1 (configuration not stated) | 28µM* | -10% | 0% | 1% | ? | -1%
O=C(O)c1ccc(Oc2nc3ccccc3s2)cc1 | / | / | 13µM* | ? | i | -8%
COC(=O)c1ccc(/C=N/OCC(=O)NCc2ccc(F)cc2)cc1 | i | 4% | 32µM* | 0% | i | -5%
CC1(C)Oc2ccc(C(=O)N3CCCC3)cc2NC1=O | i | / | / | / | / | /
CCCC#Cc1ccc(CC[C@H]2O[C@H]3CC[C@H](CO)O[C@H]3C[C@H]2NC(=O)CN2CCOCC2)cc1 | i | / | / | / | / | /
O=C1[C@@H](CCc2ccccc2)[C@@H]2c3ccccc3C=NN2[C@@H]2c3ccccc3C=NN12 | i | / | / | / | / | /
CC(=O)N1N=C(c2ccc(Br)cc2)CC1c1cn(C)c2ccccc12 (configuration not stated) | / | 32% | 25µM* | ? | i | -2%
O=S(=O)(c1cccc2nonc12)N1CCN(c2ccccc2F)CC1 | i | ? | 19% | 6% | i | 0%
CCCCN1C[C@@H](COCc2ccccc2)Oc2cccc(F)c2S1(=O)=O | i | / | / | / | / | /
COC(=O)c1ccccc1C(=O)NCC1Cc2cc(-c3nc(C)cnc3C)ccc2O1 (configuration not stated) | / | / | / | / | / | 0%
OC(c1ccc2c(c1)CN(Cc1cccn1-c1ncccn1)CCO2)C1CCCCC1 (configuration not stated) | / | / | / | / | / | -2%
Cc1cccc2sc(N3CCN(C(=O)c4ccco4)CC3)nc12 | i | / | 11µM* | / | i | 1%
SMILES | FUS yeast rescue | MBNL1 CUG block | TDP-43 yeast inh | aSyn yeast inh | Abeta yeast res | Glioma ERSR ind
C[C@H]1[C@@H](OC(=O)Nc2ccc(C(F)(F)F)cc2)CC[C@@]23CCCN2C(=O)CCC[C@@H]13 | i | / | / | / | / | /
CC1(C)C(=O)C=CC(=O)C(C)(C)C(=O)C=CC(=O)C(C)(C)C2=CC=C(O2)C(C)(C)C(=O)C=CC1=O | / | / | 16µM* | 8% | i | 9%
c1ccc(N2CCN(c3nc4ccccc4n4cnnc34)CC2)cc1 | i | -8% | 35µM* | 5% | i | -3%
Cc1nnc(N2C(=O)C(O)=C(C(=O)c3ccco3)C2c2ccc(C(C)C)cc2)s1 (configuration not stated) | 7.1µM* | 25%[11.5 µM] | 9% | -1% | i | -2%
COC(=O)C1CCN(Cc2ccc3c(c2)CN(C(=O)c2cc4ccccc4n2C)CCO3)CC1 | / | / | / | / | / | -4%
Nc1nc(-c2ccco2)nn1C(=O)c1ccc(F)cc1 | i | -25% | 11µM* | 4% | i | -5%
O=C(NCc1ccccc1)c1cccc2c(-c3cccnc3)coc12 | i | / | ? | 0% | i | 1%
Nc1ccc2c(c1)C(=O)c1ccc(Cl)cc1-2 | i | / | 20% | 9% | i | -2%
Cc1ccccc1-c1nc(CS(=O)(=O)CC(=O)N2CCN(c3ccccc3)CC2)c(C)o1 | i | / | 13µM* | / | i | -1%
Cc1cnc(C)c(-c2ccc(O)c(CN3CCN(C=O)CC3)c2)n1 | / | / | / | / | / | -4%
O=C(Sc1nnc(-c2ccccc2)o1)N1c2ccccc2Sc2ccccc21 | i | ? | 11µM* | -15% | ? | -1%
COc1cc(-c2cc(C)c3c(OC)ccc(OC)c3n2)cc2c1OCCN(C(=O)CCn1ccc(C)n1)C2 | / | / | / | / | / | -4%
CC(=O)Nc1ccc(S(=O)(=O)N2CCN(c3cc(C)ccc3C)CC2)cc1 | ? | 0% | 28µM* | 9% | i | -5%
O=S1(=O)c2ccc(Br)cc2OC[C@@H](Cc2ccccc2)N1Cc1cn(CCC2OCCO2)nn1 | i | / | / | / | / | /
O=C1/C(=C/c2ccc([N+](=O)[O-])cc2)CCc2ccccc21 | / | 11% | / | / | / | /
Cc1cc(C)c(S(=O)(=O)NCCc2ccccc2)c(C)c1 | i | -9% | 4% | 20µM* | i | -2%
COC(=O)[C@@H]1CCCN1C(=O)c1c(OC)cc(=O)n2c1CCN(Cc1ccc3cccnc3c1)CC2 | / | / | / | / | / | -3%
Fc1ccc(CSc2nnc(-c3ccccn3)o2)cc1 | i | 2% | 13µM* | -2% | i | -7%
OC(c1ccccc1)c1nc(-c2ccc3c(c2)OCO3)cs1 (configuration not stated) | i | / | 20µM* | 11µM* | i | 1%
CCOc1ccccc1Nc1nc(-c2cccnc2)cs1 | i | 12% | 11µM* | -12% | i | -4%
CCNC(=O)c1cc2c(c(-c3cccc(-c4ccccc4F)c3)n1)[C@@H](CCO)N(C(=O)CC1CC1)C2 | 18µM* | / | ? | 15% | i | /
O=C(COc1ccc2ccccc2c1)NCCn1ccc2ccccc21 | ? | 1% | 22µM* | ? | ? | 4%
COc1cc(-c2cc3nc(NCCOc4ccccc4)ccn3n2)cc(OC)c1OC | ? | / | 32µM* | -1% | i | -4%
